Test results reported in the supplement of paper PMC10849652.
The full data set covers some 8,800 targets. This sample favours those with a hit. About 0.5% of all pairs of compound and target were hits. Unmarked numbers belong to inactive results.

Columns and labels:
Experiment in all cases: log2 fold change, soluble protein after heating vs DMSO (PISA); higher = thermal stabilisation; K562 lysate, 10 uM; active = over 0.2 and 3.5 SD of the protein, either way, in both replicates (recomputed)
alvocidib = compound: CN1CC[C@H](c2c(O)cc(O)c3c(=O)cc(-c4ccccc4Cl)oc23)[C@H](O)C1 [alvocidib]
Procedure, shortened: (§1)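 Soluble protein was defined as the supernatant remaining after 21,000xg for 90 min, following pooling of heated aliquots and adjustment to 0.5% NP-40 at 4°C. Before that, crude K562 extract at 1 mg/mL protein in PBS pH 7.4 with 1 mM MgCl2 was treated with 10 μM compound for 30 min and heated for 3 min across 48°C-58°C. Quantification used TMTpro 16plex LC-MS/MS with channel sums equalised, and values are log-two fold changes in thermal stability relative to solvent controls from duplicates.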

Tubastatin A = compound: CN1CCc2c(c3ccccc3n2Cc2ccc(C(=O)NO)cc2)C1 [Tubastatin A]
Procedure, shortened: as §1

[1] = compound: CNC(=O)C1=CC=CC=C1NC2=NC(=NC=C2Cl)NC3=C(C=C(C=C3)N4CCOCC4)OC
Procedure, shortened: as §1

defactinib = compound: CNC(=O)c1ccc(Nc2ncc(C(F)(F)F)c(NCc3nccnc3N(C)S(C)(=O)=O)n2)cc1 [defactinib]
Procedure, shortened: as §1

[2] = compound: CNc1nc(-c2ccc3c(N)n[nH]c3c2)cc(N2C[C@@H](C(=O)NC3CCCCC3)CC[C@H]2C)n1
Procedure, shortened: as §1

encorafenib = compound: COC(=O)N[C@@H](C)CNc1nccc(-c2cn(C(C)C)nc2-c2cc(Cl)cc(NS(C)(=O)=O)c2F)n1 [encorafenib]
Procedure, shortened: as §1

[3] = compound: COC(=O)[C@H](CCSC)NC(=O)C1=C(C=C(C=C1)NC[C@H](CS)N)C2=CC=CC=C2
Procedure, shortened: as §1

alisertib = compound: COc1cc(Nc2ncc3c(n2)-c2ccc(Cl)cc2C(c2c(F)cccc2OC)=NC3)ccc1C(=O)O [alisertib]
Procedure, shortened: as §1

[4] = compound: COc1cc2nc(-c3cc(F)ccc3O)nc(N[C@@H]3CNC[C@H]3C(C)(C)O)c2cc1OC
Procedure, shortened: as §1

gefitinib = compound: COc1cc2ncnc(Nc3ccc(F)c(Cl)c3)c2cc1OCCCN1CCOCC1 [gefitinib]
Procedure, shortened: as §1

lapatinib = compound: CS(=O)(=O)CCNCc1ccc(-c2ccc3ncnc(Nc4ccc(OCc5cccc(F)c5)c(Cl)c4)c3c2)o1 [lapatinib]
Procedure, shortened: as §1

pictilisib = compound: CS(=O)(=O)N1CCN(Cc2cc3nc(-c4cccc5[nH]ncc45)nc(N4CCOCC4)c3s2)CC1 [pictilisib]
Procedure, shortened: as §1

crizotinib = compound: C[C@@H](Oc1cc(-c2cnn(C3CCNCC3)c2)cnc1N)c1c(Cl)ccc(F)c1Cl [crizotinib]
Procedure, shortened: as §1

[5] = compound: C[C@H](C1=CC=C(C=C1)C(=O)NC2=C3C=CNC3=NC=C2)N
Procedure, shortened: as §1

duvelisib = compound: C[C@H](Nc1ncnc2nc[nH]c12)c1cc2cccc(Cl)c2c(=O)n1-c1ccccc1 [duvelisib]
Procedure, shortened: as §1

gandotinib = compound: Cc1cc(Nc2cc(CN3CCOCC3)c3nc(C)c(Cc4ccc(Cl)cc4F)n3n2)n[nH]1 [gandotinib]
Procedure, shortened: as §1

tozasertib = compound: Cc1cc(Nc2cc(N3CCN(C)CC3)nc(Sc3ccc(NC(=O)C4CC4)cc3)n2)n[nH]1 [tozasertib]
Procedure, shortened: as §1

doramapimod = compound: Cc1ccc(-n2nc(C(C)(C)C)cc2NC(=O)Nc2ccc(OCCN3CCOCC3)c3ccccc23)cc1 [doramapimod]
Procedure, shortened: as §1

bafetinib = compound: Cc1ccc(NC(=O)c2ccc(CN3CC[C@H](N(C)C)C3)c(C(F)(F)F)c2)cc1Nc1nccc(-c2cncnc2)n1 [bafetinib]
Procedure, shortened: as §1

[6] = compound: Cc1cccc(CC(=O)N2CCc3c2ccc(-c2cn(C)c4ncnc(N)c24)c3F)n1
Procedure, shortened: as §1

UniProt Q13442, sequence (Q13442 whole entry, looked up): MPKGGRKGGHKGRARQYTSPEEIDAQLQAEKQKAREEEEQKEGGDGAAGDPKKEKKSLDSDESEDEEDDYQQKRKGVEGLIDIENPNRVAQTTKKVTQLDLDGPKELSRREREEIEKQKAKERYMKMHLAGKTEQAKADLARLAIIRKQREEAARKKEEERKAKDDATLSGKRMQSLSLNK
UniProt P31323, sequence (P31323 whole entry, looked up): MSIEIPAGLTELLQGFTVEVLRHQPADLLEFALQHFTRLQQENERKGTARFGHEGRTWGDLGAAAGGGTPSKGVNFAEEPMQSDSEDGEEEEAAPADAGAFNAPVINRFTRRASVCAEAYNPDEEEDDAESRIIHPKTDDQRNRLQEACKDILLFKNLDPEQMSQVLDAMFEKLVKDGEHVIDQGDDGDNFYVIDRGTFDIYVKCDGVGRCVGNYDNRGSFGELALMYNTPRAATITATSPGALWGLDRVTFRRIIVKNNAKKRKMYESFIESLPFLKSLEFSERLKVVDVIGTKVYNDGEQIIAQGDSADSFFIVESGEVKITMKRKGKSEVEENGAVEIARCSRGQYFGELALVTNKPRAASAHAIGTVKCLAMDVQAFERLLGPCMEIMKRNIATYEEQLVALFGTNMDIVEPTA
UniProt Q5JRX3, sequence (Q5JRX3 whole entry, looked up): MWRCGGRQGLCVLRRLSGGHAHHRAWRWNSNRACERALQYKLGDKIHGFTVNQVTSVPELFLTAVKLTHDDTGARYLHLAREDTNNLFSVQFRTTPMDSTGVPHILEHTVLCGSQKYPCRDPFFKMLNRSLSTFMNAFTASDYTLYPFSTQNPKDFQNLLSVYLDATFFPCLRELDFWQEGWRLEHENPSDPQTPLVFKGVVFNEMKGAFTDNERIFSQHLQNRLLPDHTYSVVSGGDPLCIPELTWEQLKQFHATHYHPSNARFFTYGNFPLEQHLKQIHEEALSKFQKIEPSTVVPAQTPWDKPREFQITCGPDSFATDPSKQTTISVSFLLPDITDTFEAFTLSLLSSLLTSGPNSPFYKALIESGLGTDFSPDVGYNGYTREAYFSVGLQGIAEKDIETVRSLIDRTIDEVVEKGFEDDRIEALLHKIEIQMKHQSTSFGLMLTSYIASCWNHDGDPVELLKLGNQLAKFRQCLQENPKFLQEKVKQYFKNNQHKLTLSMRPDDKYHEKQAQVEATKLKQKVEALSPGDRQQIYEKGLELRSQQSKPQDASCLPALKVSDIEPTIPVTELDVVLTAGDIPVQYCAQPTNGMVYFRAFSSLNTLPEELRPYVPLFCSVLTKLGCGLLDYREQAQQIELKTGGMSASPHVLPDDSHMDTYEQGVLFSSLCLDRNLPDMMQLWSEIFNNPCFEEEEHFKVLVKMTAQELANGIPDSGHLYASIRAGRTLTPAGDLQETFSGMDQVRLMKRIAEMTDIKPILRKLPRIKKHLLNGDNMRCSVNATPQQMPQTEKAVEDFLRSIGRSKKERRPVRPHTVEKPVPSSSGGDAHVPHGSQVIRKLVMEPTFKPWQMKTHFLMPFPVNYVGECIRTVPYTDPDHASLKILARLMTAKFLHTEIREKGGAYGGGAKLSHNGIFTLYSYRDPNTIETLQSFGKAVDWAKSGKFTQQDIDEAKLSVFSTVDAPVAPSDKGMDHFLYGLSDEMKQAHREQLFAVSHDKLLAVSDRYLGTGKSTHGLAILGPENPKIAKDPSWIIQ
UniProt P07737, sequence (P07737 whole entry, looked up): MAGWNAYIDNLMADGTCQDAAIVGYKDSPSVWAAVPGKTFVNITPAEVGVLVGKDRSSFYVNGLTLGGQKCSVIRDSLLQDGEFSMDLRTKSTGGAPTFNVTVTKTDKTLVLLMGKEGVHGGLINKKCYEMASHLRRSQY
UniProt Q15054, sequence (Q15054 whole entry, looked up): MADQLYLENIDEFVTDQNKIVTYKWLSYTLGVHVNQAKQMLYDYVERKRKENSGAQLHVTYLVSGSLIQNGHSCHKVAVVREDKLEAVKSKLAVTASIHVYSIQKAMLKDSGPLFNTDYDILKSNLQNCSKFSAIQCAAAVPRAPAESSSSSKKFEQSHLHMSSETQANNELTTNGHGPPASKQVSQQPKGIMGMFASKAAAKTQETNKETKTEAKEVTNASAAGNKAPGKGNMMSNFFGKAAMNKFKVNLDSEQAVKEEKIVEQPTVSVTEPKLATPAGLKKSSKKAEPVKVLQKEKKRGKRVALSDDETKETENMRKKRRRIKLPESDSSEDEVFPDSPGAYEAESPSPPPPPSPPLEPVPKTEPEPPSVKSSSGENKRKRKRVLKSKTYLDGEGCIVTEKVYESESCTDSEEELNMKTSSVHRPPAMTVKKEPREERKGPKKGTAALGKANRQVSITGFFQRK
UniProt P50336, sequence (P50336 whole entry, looked up): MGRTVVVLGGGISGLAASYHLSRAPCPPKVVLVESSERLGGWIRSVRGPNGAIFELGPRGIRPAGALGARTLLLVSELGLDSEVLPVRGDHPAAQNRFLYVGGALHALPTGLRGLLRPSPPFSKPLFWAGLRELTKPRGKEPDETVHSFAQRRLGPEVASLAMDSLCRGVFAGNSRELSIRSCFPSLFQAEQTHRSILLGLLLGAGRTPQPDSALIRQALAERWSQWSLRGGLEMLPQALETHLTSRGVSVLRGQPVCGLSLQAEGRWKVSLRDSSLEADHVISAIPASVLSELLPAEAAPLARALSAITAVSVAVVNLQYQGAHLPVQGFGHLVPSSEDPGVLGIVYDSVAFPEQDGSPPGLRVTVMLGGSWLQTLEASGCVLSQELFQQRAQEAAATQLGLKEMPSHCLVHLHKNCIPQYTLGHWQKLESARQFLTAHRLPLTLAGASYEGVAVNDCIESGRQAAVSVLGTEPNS
UniProt Q9Y6I8, sequence (Q9Y6I8 whole entry, looked up): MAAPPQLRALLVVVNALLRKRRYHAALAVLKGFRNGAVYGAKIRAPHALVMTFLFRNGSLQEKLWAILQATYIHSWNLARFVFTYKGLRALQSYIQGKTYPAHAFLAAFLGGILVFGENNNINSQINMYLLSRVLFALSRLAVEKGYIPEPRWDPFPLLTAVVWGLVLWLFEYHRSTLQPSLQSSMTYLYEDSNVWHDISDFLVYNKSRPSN
UniProt Q93100, sequence (Q93100 whole entry, looked up): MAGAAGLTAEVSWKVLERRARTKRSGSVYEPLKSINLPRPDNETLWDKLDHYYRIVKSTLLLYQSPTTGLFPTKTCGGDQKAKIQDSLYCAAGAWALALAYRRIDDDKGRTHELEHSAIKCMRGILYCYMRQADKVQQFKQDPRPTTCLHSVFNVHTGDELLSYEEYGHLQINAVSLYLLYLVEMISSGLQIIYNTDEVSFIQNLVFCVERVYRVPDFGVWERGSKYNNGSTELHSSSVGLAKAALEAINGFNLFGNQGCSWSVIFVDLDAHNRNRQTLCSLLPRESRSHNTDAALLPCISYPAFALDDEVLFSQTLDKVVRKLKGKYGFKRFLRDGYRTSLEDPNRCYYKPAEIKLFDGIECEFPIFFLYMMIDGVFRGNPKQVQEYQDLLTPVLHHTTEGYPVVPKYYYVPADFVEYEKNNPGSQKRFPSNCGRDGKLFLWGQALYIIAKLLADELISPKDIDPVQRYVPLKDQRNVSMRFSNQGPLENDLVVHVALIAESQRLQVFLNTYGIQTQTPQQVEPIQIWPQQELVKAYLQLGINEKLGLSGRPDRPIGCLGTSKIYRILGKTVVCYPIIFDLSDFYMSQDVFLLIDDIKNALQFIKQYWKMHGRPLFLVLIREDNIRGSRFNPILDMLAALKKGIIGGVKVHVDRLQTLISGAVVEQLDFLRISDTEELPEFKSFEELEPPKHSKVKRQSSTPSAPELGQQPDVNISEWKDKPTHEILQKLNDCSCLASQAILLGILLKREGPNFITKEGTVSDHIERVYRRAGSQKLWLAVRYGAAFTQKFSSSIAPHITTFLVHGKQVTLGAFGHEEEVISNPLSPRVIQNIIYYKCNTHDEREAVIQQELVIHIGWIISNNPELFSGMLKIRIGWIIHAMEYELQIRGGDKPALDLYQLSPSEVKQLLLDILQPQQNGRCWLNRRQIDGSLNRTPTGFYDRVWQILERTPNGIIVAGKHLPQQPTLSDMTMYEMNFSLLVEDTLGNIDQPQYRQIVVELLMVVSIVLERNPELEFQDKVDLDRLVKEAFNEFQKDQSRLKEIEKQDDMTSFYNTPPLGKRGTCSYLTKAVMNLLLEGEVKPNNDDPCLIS
UniProt Q9UBV8, sequence (Q9UBV8 whole entry, looked up): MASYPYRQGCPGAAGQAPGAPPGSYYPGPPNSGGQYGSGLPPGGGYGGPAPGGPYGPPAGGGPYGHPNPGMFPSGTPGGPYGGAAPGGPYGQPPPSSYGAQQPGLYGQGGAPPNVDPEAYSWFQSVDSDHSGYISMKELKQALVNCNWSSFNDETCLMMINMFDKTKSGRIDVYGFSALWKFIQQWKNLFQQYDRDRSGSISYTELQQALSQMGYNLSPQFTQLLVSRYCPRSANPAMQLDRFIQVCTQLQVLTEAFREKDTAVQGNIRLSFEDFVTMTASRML
UniProt Q53EL6, sequence (Q53EL6 whole entry, looked up): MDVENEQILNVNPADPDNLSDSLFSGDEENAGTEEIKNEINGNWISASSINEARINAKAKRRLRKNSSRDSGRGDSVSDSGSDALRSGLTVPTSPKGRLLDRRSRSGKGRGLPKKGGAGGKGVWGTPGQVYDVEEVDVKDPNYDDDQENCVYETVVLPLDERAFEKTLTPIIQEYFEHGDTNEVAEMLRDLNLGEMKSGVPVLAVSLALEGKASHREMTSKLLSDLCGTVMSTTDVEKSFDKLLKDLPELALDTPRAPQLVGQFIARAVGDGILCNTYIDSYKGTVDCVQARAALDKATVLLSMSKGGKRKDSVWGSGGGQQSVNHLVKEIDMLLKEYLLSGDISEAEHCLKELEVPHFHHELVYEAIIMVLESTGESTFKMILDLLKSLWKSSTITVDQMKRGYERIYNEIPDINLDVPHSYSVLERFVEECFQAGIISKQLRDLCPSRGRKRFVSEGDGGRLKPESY

Row | Target | log2 fold change (alvocidib) | log2 fold change (Tubastatin A) | log2 fold change [1] | log2 fold change (defactinib) | log2 fold change [2] | log2 fold change (encorafenib) | log2 fold change [3] | log2 fold change (alisertib) | log2 fold change [4] | log2 fold change (gefitinib) | log2 fold change (lapatinib) | log2 fold change (pictilisib) | log2 fold change (crizotinib) | log2 fold change [5] | log2 fold change (duvelisib) | log2 fold change (gandotinib) | log2 fold change (tozasertib) | log2 fold change (doramapimod) | log2 fold change (bafetinib) | log2 fold change [6]
1 | PRKAR2B (UniProt P31323) | 0 | -0.021 | -0.05 | -0.117 | -0.023 | 0.04 | 0.1 | -0.014 | -0.032 | -0.046 | 0.013 | -0.059 | -0.007 | -0.011 | 0 | -0.31 (active) | 0.038 | 0.017 | -0.02 | 0.001
2 | PEF1 (UniProt Q9UBV8) | 0.027 | 0.097 | 0.029 | 0.087 | 0.029 | 0.039 | -0.034 | -0.017 | 0.029 | -0.02 | 0.019 | 0.041 | -0.002 | 0.051 | -0.004 | -0.055 | 0.032 | -0.01 | -0.027 | 0.051
3 | PDCD4 (UniProt Q53EL6) | 0.01 | -0.033 | 0.017 | 0.002 | 0.019 | 0.019 | -0.034 | -0.005 | 0.015 | -0.003 | -0.026 | -0.003 | -0.055 | -0.051 | -0.022 | 0.009 | -0.002 | 0.011 | -0.038 | 0.062
4 | PPOX (UniProt P50336) | -0.004 | -0.124 | 0.257 | -0.03 | 0.107 | -0.017 | 0.076 | 0.005 | -0.035 | -0.043 | 0.379 (active) | 0.111 | -0.068 | -0.075 | 0.04 | 0.581 (active) | 0.003 | 0.206 | -0.028 | 0.11
5 | PPME1 isoform 4 (UniProt Q9Y570) | 0.01 | 0.024 | 0.008 | 0.024 | 0.002 | -0.001 | -0.066 | 0.031 | 0.005 | 0.002 | -0.014 | 0.009 | 0.005 | -0.014 | 0.002 | -0.002 | 0.048 | 0.026 | 0.052 | -0.006
6 | PCBP2 (UniProt H3BRU6) | 0.033 | -0.116 | 0.082 | 0.061 | 0.018 | 0.04 | 0.017 | -0.023 | 0.072 | -0.145 | 0.116 | -0.021 | -0.04 | 0.044 | 0.028 | 0.01 | -0.112 | -0.119 | 0.079 | -0.041
7 | PLEKHA5 isoform 6 (UniProt Q9HAU0) | -0.11 | -0.074 | 0.02 | 0.065 | 0.006 | -0.016 | 0.054 | 0.035 | -0.03 | -0.039 | 0.003 | -0.054 | 0.006 | -0.033 | -0.032 | 0.093 | 0.002 | -0.028 | -0.061 | 0.002
8 | POLR2B (UniProt P30876) | -0.008 | -0.092 | 0.057 | 0.004 | -0.026 | 0.022 | 0.121 | 0.002 | -0.018 | 0.012 | 0.009 | -0.048 | -0.054 | -0.032 | 0.001 | -0.018 | -0.016 | 0.046 | -0.067 | 0.036
9 | POLD3 (UniProt Q15054) | 0.041 | -0.032 | 0.099 | -0.033 | -0.03 | 0.021 | 0.048 | -0.025 | 0.007 | -0.018 | 0.03 | -0.046 | -0.056 | 0.022 | -0.033 | -0.079 | 0.021 | 0.001 | -0.031 | -0.038
10 | PRKCSH isoform 2 (UniProt P14314) | -0.124 | 0.002 | -0.078 | -0.011 | -0.05 | 0.039 | -0.013 | -0.079 | -0.042 | 0.092 | 0.132 | 0.072 | -0.016 | -0.622 (active) | 0.174 | 0.293 | 0.092 | 0.136 | 0.055 | 0.24
11 | PITRM1 isoform 2 (UniProt Q5JRX3) | 0.016 | 0.04 | 0.023 | 0.008 | -0.029 | -0.012 | 0.228 (active) | -0.016 | -0.016 | 0.044 | -0.001 | -0.025 | 0.053 | 0.04 | 0.029 | 0.013 | 0.006 | -0.024 | -0.023 | -0.062
12 | PHKB isoform 3 (UniProt Q93100) | 0.04 | -0.099 | 0.223 | -0.006 | -0.018 | -0.019 | 0.015 | 0.006 | 0.107 | 0.03 | -0.042 | 0.025 | 0.026 | -0.126 | -0.025 | 0.127 | -0.021 | -0.061 | -0.012 | 0.027
13 | PFN1 (UniProt P07737) | -0.002 | -0.01 | -0.007 | 0.006 | -0.024 | -0.005 | -0.097 | 0.004 | -0.013 | 0.004 | 0.01 | -0.003 | 0.016 | -0.006 | 0.009 | 0.007 | -0.004 | 0.007 | 0 | 0.007
14 | PDAP1 (UniProt Q13442) | -0.074 | 0.063 | 0.004 | -0.012 | 0.109 | -0.038 | -0.017 | 0.006 | 0.018 | -0.029 | -0.004 | 0.03 | 0.043 | -0.232 (active) | -0.043 | 0.135 | -0.026 | -0.03 | 0.006 | 0.089
15 | PDCD6IP isoform 2 (UniProt Q8WUM4) | 0.033 | -0.088 | -0.005 | -0.022 | -0.02 | -0.01 | 0.188 | 0.014 | 0.003 | -0.003 | 0 | -0.015 | -0.015 | 0.071 | -0.009 | -0.09 | 0.024 | -0.008 | -0.006 | -0.019
16 | PXMP4 (UniProt Q9Y6I8) | 0 | -0.015 | 0.012 | -0.028 | 0.736 (active) | 0.033 | 0.092 | -0.039 | -0.009 | -0.039 | -0.071 | 0.066 | -0.29 | -0.068 | -0.112 | -0.221 | -0.034 | 0.238 | -0.148 | 0.194
